Measured values as given in PubChem BioAssay AID1224921 (Broad Institute, 2016).
Out of some 1,400 compounds screened, about 350 (25%) were called active. Inconclusive results (about 2%) are left out. How the calls were made is not given here. These entries were drawn from the full list. Results with a measured potency or affinity are listed apart.

Assay: C. difficile growth inhibition, confirmation, 4-point retest (AID 1224921);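 further: plate controls were DMSO wells for no effect and levofloxacin 16 µg/mL wells for full effect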
Settings: Clostridioides difficile clinical isolate growth, OD600, 24 h, active compounds read low; at 30 µM unless noted

Max activity, inactive:
CCCC(=O)Nc1ccc2c(c1)C(=O)N(C)C[C@H](OC)[C@H](C)CN(Cc1ccc(F)cc1)[C@@H](C)CO2 17.3%
COc1cccc(C#Cc2cnc3c(c2)C(=O)N([C@@H](C)CO)C[C@H](C)[C@@H](CN(C)C)O3)c1 -9.5% [at 1.95 µM]
C[C@@H]1CN([C@H](C)CO)C(=O)c2cc(C#Cc3ccccc3F)cnc2O[C@@H]1CN(C)C(=O)C1CCOCC1 17.1%
CC(=O)N(C)C[C@H]1Oc2ncc(C#Cc3ccccc3F)cc2C(=O)N([C@@H](C)CO)C[C@@H]1C 60.6%
COc1cccc(C#Cc2cnc3c(c2)C(=O)N([C@H](C)CO)C[C@@H](C)[C@H](CN(C)C)O3)c1 6.76%
CCNC(=O)C[C@H]1C=C[C@H](NS(=O)(=O)c2ccc(F)cc2)[C@H](CO)O1 -12%
O=C(C[C@@H]1C[C@H]2c3cc(NC(=O)Nc4ccc(C(F)(F)F)cc4)ccc3O[C@H]2[C@@H](CO)O1)NCc1ccc2c(c1)OCO2 -23.2% [at 8 µM]
CO[C@@H]1CN(C)C(=O)c2ccc(NS(=O)(=O)c3ccccc3C)cc2OC[C@@H](C)N(S(C)(=O)=O)C[C@H]1C -12.6% [at 8 µM]
C[C@@H]1CN([C@@H](C)CO)S(=O)(=O)c2ccc(C#Cc3ccc(F)cc3)cc2O[C@@H]1CN(C)C(=O)NC1CCCCC1 -4.75% [at 8 µM]
C[C@@H]1CN([C@@H](C)CO)C(=O)c2cc(NS(=O)(=O)c3ccc(Cl)cc3)ccc2O[C@@H]1CN(C)Cc1ccccc1 18.9%
CO[C@@H]1CN(C)C(=O)c2cc(NC(=O)C3CCOCC3)ccc2OC[C@H](C)N(C(=O)c2ccccc2)C[C@H]1C -8.41% [at 0.5 µM]
CO[C@@H]1CN(C)C(=O)c2ccc(NC(=O)C3CCC3)cc2OC[C@H](C)N(C(=O)CN(C)C)C[C@@H]1C -13.6% [at 0.5 µM]
CO[C@H]1CN(C)C(=O)c2ccc(NC(=O)C3CCC3)cc2OC[C@H](C)N(C(=O)CN(C)C)C[C@H]1C -8.4%
CO[C@H]1CN(C)C(=O)c2cc(NC(=O)C3CCOCC3)ccc2OC[C@H](C)N(C(=O)c2ccccc2)C[C@H]1C -6.51%
CO[C@H]1CN(C)C(=O)c2cc(NC(=O)C3CCOCC3)ccc2OC[C@@H](C)N(C(=O)c2ccccc2)C[C@H]1C -10.4% [at 1.95 µM]
CO[C@H]1CN(C)C(=O)c2cc(NC(=O)C3CC3)ccc2OC[C@H](C)N(C(=O)c2ccccn2)C[C@@H]1C 5.91%
C[C@H]1CN([C@@H](C)CO)S(=O)(=O)c2ccc(C#CCC3CCCC3)cc2O[C@@H]1CN(C)C(=O)CC1CC1 19.7% [at 8 µM]
CO[C@H]1CN(C)C(=O)c2ccc(NC(=O)c3nc4ccccc4s3)cc2OC[C@H](C)N(Cc2cccnc2)C[C@H]1C 37.7%
CO[C@@H]1CN(C)C(=O)c2cc(NC(=O)Nc3ccccc3Cl)ccc2OC[C@@H](C)N(S(C)(=O)=O)C[C@H]1C -12.2% [at 0.5 µM]
O=C(CN1CCOCC1)N[C@@H]1CC[C@@H](CCNS(=O)(=O)c2ccccc2F)O[C@@H]1CO -8.89% [at 0.5 µM]
C[C@@H]1CN([C@@H](C)CO)C(=O)c2ccccc2-c2ccccc2CO[C@H]1CN(C)S(=O)(=O)c1ccc(Cl)cc1 33.2% [at 35 µM]
C[C@H](CO)N1C[C@H](C)[C@H](CN(C)S(=O)(=O)c2ccccc2)Oc2ccc(NC(=O)Nc3cccc4ccccc34)cc2C1=O -17.7% [at 8 µM]
C[C@@H]1CN([C@H](C)CO)C(=O)c2cccc(NC(=O)Nc3ccc(C(F)(F)F)cc3)c2O[C@H]1CN(C)Cc1ccc2c(c1)OCO2 43.4% [at 8 µM]
C[C@@H]1CN([C@@H](C)CO)C(=O)c2cccc(NC(=O)Nc3ccc(F)cc3)c2O[C@H]1CN(C)CC1CCCCC1 13.5% [at 8 µM]
C[C@H](CO)N1C[C@H](C)[C@@H](CN(C)Cc2ccc3c(c2)OCO3)Oc2c(NC(=O)Nc3ccc(C(F)(F)F)cc3)cccc2C1=O 43.3%
C[C@H](CO)N1C[C@H](C)[C@H](CN(C)C(=O)NC2CCCCC2)Oc2c(NC(=O)Nc3ccc(C(F)(F)F)cc3)cccc2C1=O 35.7% [at 1.95 µM]
CCCC(=O)Nc1ccc2c(c1)OC[C@H](C)N(CCc1ccccc1)C[C@@H](C)[C@@H](OC)CN(C)C2=O -11.5% [at 0.5 µM]
C[C@@H]1CN([C@@H](C)CO)C(=O)Cc2cc(N(C)C)ccc2O[C@H]1CN(C)Cc1ccc(-c2ccccc2)cc1 20.5% [at 8 µM]
C#CCNC(=O)C1=C[C@H](c2cn(C(C)=O)c3ccccc23)C[C@H](OCc2ccc(CO)cc2)O1 -9.52% [at 0.5 µM]
O=C(N[C@H]1C=C[C@@H](CC(=O)N2CCOCC2)O[C@@H]1CO)c1cccc(F)c1 -5.96%
C[C@@H]1CCCCO[C@H](CN(C)CC2CC2)[C@H](C)CN([C@@H](C)CO)C(=O)c2cc(NC(=O)Nc3cccc4ccccc34)ccc2O1 13.7%
CCc1cnc(N2[C@H](CO)[C@H](c3ccc(C#CC(C)C)cc3)[C@@H]2C#N)s1 17% [at 1.95 µM]
CC(C)CC#Cc1ccc2c(c1)O[C@H](CN(C)Cc1cccnc1)[C@@H](C)CN([C@H](C)CO)S2(=O)=O 42.9%
CC(C)Cc1ccc(CN2CC[C@@H](NC(=O)c3ccccc3)C2)cc1 20.1% [at 8 µM]
C[C@H](CO)N1C[C@H](C)[C@@H](CN(C)C(=O)Nc2ccc(C(F)(F)F)cc2)Oc2c(NC(=O)c3ccc(-c4nccs4)cc3)cccc2C1=O 7.84%
CC(C)NC(=O)NCC[C@H]1CC[C@@H](NS(=O)(=O)c2ccc(Oc3ccccc3)cc2)[C@H](CO)O1 9.67%
O=C(C[C@@H]1CC[C@H](NC(=O)Nc2cc(F)ccc2F)[C@H](CO)O1)NCc1ccc2c(c1)OCO2 4.18% [at 8 µM]
O=S(=O)(NCC[C@H]1CC[C@H](NS(=O)(=O)c2ccccc2Cl)[C@H](CO)O1)c1ccc(Cl)cc1 10% [at 7.5 µM]
CC(C)NC(=O)NCC[C@H]1CC[C@@H](NS(=O)(=O)c2ccc(Oc3ccccc3)cc2)[C@@H](CO)O1 13.9% [at 35 µM]
Cc1ccc(S(=O)(=O)N[C@H]2CC[C@H](CCNS(=O)(=O)Cc3ccccc3)O[C@H]2CO)cc1 -13.6% [at 7.5 µM]
O=C(NCC[C@@H]1CC[C@H](NC(=O)Nc2cc(F)ccc2F)[C@H](CO)O1)Nc1ccc(Cl)cc1 -10.4% [at 0.5 µM]
CC(C)CC#Cc1ccc2c(c1)O[C@@H](CN(C)C(=O)c1ccccc1)[C@@H](C)CN([C@@H](C)CO)S2(=O)=O 35.1%
CC(=O)N(C)C[C@H]1Oc2ncc(-c3ccc(C#N)cc3)cc2C(=O)N([C@H](C)CO)C[C@H]1C -10.1% [at 1.95 µM]
CO[C@H]1CN(C)C(=O)c2cc(NS(=O)(=O)c3cccc(F)c3)ccc2OC[C@H](C)N(Cc2cc(F)ccc2F)C[C@H]1C 7.97%
CCC(=O)Nc1ccc2c(c1)C(=O)N(C)C[C@@H](OC)[C@@H](C)CN(C(=O)CN1CCOCC1)[C@H](C)CO2 18.1%
CCCN1C[C@H](C)[C@H](OC)CN(C)C(=O)c2cc(NC(=O)c3cccc(OC)c3)ccc2OC[C@@H]1C -8.29% [at 0.5 µM]
C[C@H](CO)N1C[C@H](C)[C@@H](CN(C)Cc2ccc3c(c2)OCO3)Oc2ccc(NC(=O)Nc3ccc4c(c3)OCO4)cc2C1=O -9.66% [at 8 µM]
C[C@H](CO)N1C[C@H](C)[C@@H](CN(C)S(=O)(=O)CC(F)(F)F)OCc2ccccc2-c2c(n(C)c3ccccc23)C1=O 24.2%
CC(C)CC#Cc1ccc2c(c1)O[C@@H](CN(C)Cc1ccncc1)[C@H](C)CN([C@H](C)CO)S2(=O)=O 18.2% [at 8 µM]
C[C@@H]1CN([C@@H](C)CO)S(=O)(=O)c2ccc(C#CCC3CCCC3)cc2O[C@H]1CN(C)C(=O)CC1CC1 -15.8% [at 1.95 µM]
O=C(C[C@H]1CC[C@H](NC(=O)CCN2CCCCC2)[C@H](CO)O1)Nc1nccs1 -18.1% [at 8 µM]
C[C@@H]1CN([C@@H](C)CO)C(=O)c2cc(C#CC3CCCCC3)cnc2O[C@@H]1CN(C)Cc1cccnc1 58.9%
CCCNC(=O)N(C)C[C@H]1Oc2ncc(C#CCc3ccccc3)cc2C(=O)N([C@@H](C)CO)C[C@@H]1C 16.1%
CC(=O)N(C)C[C@@H]1Oc2ncc(C#Cc3ccc(F)cc3)cc2C(=O)N([C@@H](C)CO)C[C@H]1C 24.8%
COc1ccc(C#Cc2cnc3c(c2)C(=O)N([C@@H](C)CO)C[C@H](C)[C@@H](CN(C)CC2CCOCC2)O3)cc1 8.65% [at 8 µM]
C[C@H](O)C#Cc1cnc2c(c1)C(=O)N([C@@H](C)CO)C[C@H](C)[C@H](CN(C)Cc1ccc(-c3ccccc3)cc1)O2 31.6%
C[C@@H]1CN([C@@H](C)CO)C(=O)c2cc(C#CC3CCCCC3)cnc2O[C@H]1CN(C)Cc1cccnc1 21.1%
